Experimental data taken from PubChem BioAssay AID652065 (The Scripps Research Institute Molecular Screening Center, 2013).
The whole screen tested about 4,300 compounds, of which about 3,000 (70%) were called active. The set was probably picked from earlier hits. The list is a sample of the results. Unmarked numbers belong to inactive results.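 The calls were made as follows: active = inhibition above a per-plate cutoff, the mean inhibition of sample wells plus 3 SD (cut at about 35% in these data); inactive = the rest.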

assay: small molecules binding CAG repeat RNA – biochemical, fluorescence, confirmation (AID 652065); details: r(CAG) RNA repeat, TO-PRO-1 dye displacement fluorescence; at 3 µM; active compounds read high;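 also: loss of TO-PRO-1 fluorescence as compound displaces dye from 1x1 AA loop RNA; 0% = DMSO only wells and 100% = 100 µM mitoxantrone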

Row | SMILES | inhibition
1 | COc1ccc(OCC(=O)Nc2nnc(-c3ccco3)s2)cc1 | 12.6%
2 | N#CCC(=O)Nc1ccc(C(=O)OCC(=O)Nc2sc3c(c2C#N)CCCC3)cc1 | 33.2%
3 | O=C(N/N=C/c1c(Cl)[nH]c2ccccc12)c1sc2ccccc2c1Cl | 22.9%
4 | CC(=O)Nc1ccc(S(=O)(=O)Nc2nc(-c3ccc(C(C)(C)C)cc3)cs2)cc1 | 67.6% (active)
5 | O=C(O)c1ccc2c(c1)C(=O)N(c1ccc(/C=C/C(=O)c3ccccc3)cc1)C2=O | 65.3% (active)
6 | CCCCCCC(=O)Nc1nc(C)c(-c2csc(Nc3cc(Cl)ccc3OC)n2)s1 | 21.8%
7 | CCOc1ccc(C(=O)Nc2ccc(S(=O)(=O)Nc3cc(C)on3)cc2)cc1 | 23.1%
8 | O=C(O)c1ccccc1/C=N/Nc1ccc(S(=O)(=O)Nc2ccc(Cl)cc2)cc1[N+](=O)[O-] | 63.4% (active)
9 | CC[C@@H](C)[C@H](NC(=O)CCc1c(C)c2cc3c4c(oc3c(C)c2oc1=O)CCCC4)C(=O)O | 52.4% (active)
10 | CCc1ccc(N2CC(C(=O)Nc3ccc(S(=O)(=O)Nc4nccs4)cc3)CC2=O)cc1 (centres undefined) | 42% (active)
11 | CC(=N\NC(=O)c1cc(Br)ccc1O)/C(=N/O)C(=O)Nc1ccccc1 | 12.1%
12 | CCOc1ccc(-n2c(SCC(=O)Nc3cc(C(=O)O)ccc3Cl)nc3ccccc3c2=O)cc1 | 52.9% (active)
13 | COC(=O)c1sc(-c2ccc(C(C)(C)C)cc2)cc1NC(=O)/C=C/C(=O)O | 80% (active)
14 | Cc1ccc2cc(/C=N/Nc3ccc(C(=O)O)cc3)c(Cl)nc2c1 | 46.6% (active)
15 | CCSc1nsc(NC(=O)Nc2cccc(C(C)=O)c2)n1 | 26.3%
16 | Cc1ccc(-n2c(SCC(=O)Nc3ccc(S(=O)(=O)Nc4nccs4)cc3)nnc2-c2cccnc2)cc1 | 58.8% (active)
17 | Cc1c(CCC(=O)N[C@@H](CC(C)C)C(=O)O)c(=O)oc2c(C)c3oc4c(c3cc12)CCCC4 | 48.4% (active)
18 | COc1cccc(/C=N/Nc2ccc(S(=O)(=O)Nc3ccccc3C(=O)O)cc2[N+](=O)[O-])c1O | 93.9% (active)
19 | O=C(COC(=O)c1ccc(NS(=O)(=O)c2cccs2)cc1O)Nc1ccc(F)cc1 | 23.1%
20 | O=C(CCc1ccccc1Cl)Nc1ccc(S(=O)(=O)Nc2nccs2)cc1 | 39.1% (active)
21 | COc1ccc(C(=O)/C=C/c2ccc(-c3ccccc3)cc2)cc1CSCC(=O)O | 85.1% (active)

Row | SMILES | inhibition
22 | CC(=O)N(c1ccc2oc(=O)sc2c1)S(=O)(=O)c1ccc(C)cc1 | 5.58%
23 | Cc1ccc(-n2c(SCC(=O)Nc3ccc(S(=O)(=O)Nc4nccs4)cc3)nnc2-c2ccncc2)cc1 | 67.3% (active)
24 | O=C(NNC(=S)NC(=O)c1cn(-c2ccccc2)nc1-c1ccccc1)c1ccncc1 | 54.8% (active)
25 | Cn1c2ccccc2c2cc(/C=C(\NC(=O)c3ccccc3)C(=O)NCC(=O)O)ccc21 | 39.8% (active)
26 | O=C(O)CCn1cc(/C=C/C(=O)c2ccc(Cl)cc2)c(-c2cccc(Br)c2)n1 | 86.2% (active)
27 | C=CCNc1nc(N)c(C(=C(C#N)C#N)c2ccccc2)s1 | 15.9%
28 | Cc1ccc2nc(N3C(=O)C(O)=C(C(=O)c4ccco4)C3c3cccc(O)c3)sc2c1 (centres undefined) | 73.8% (active)
29 | Cc1nnc(NC(=O)Nc2ccc(Cl)c(Cl)c2)s1 | 24.5%
30 | Cc1cc(C(=O)N/N=C/c2ccc(O)c([N+](=O)[O-])c2)c(C)n1-c1ccc(F)cc1 | 42.6% (active)
31 | O=C(N[C@@H](Cc1c[nH]c2ccccc12)C(=O)O)OCC1c2ccccc2-c2ccccc21 | 63.4% (active)
32 | COc1cc(C(=O)Nn2c(O)c(C3=c4ccccc4=NC3=O)sc2=S)ccc1O | 14.6%
33 | CCOc1ccc(-n2c(O)c(/C=N/Nc3nnc(C)c(=O)[nH]3)c3ccccc3c2=O)cc1 | 52.6% (active)
34 | O=C(N/N=C/c1cc(Cl)cc([N+](=O)[O-])c1O)C(O)(c1ccccc1)c1ccccc1 | 52.6% (active)
35 | CCc1nnc(NS(=O)(=O)c2ccc(N=Cc3c(C)[nH]n(-c4ccc(C)cc4)c3=O)cc2)s1 | 69.2% (active)
36 | NS(=O)(=O)c1ccc(N=Nc2c(O)[nH]c3ccc(Br)cc23)cc1 | 18.8%
37 | CC(C)c1ccc(CC(=O)N2CCC2(C)C(=O)NS(=O)(=O)c2ccc(C(C)(C)C)cc2)cc1 (centres undefined) | 70.7% (active)
38 | O=C(O)CC/C(=C\c1cc2c(cc1Br)OCO2)c1nc2ccccc2s1 | 50.5% (active)
39 | Oc1c(Cl)cc(Cl)c(Cl)c1Cc1c(O)c(Cl)cc(Cl)c1Cl | 91.4% (active)
40 | N#Cc1c(-c2ccccc2)nc(SCc2ccc([N+](=O)[O-])cc2)[nH]c1=O | 58.7% (active)
41 | C=CCSc1nsc(NC(=O)Nc2cccc(C(C)=O)c2)n1 | 34.4%
42 | O=[N+]([O-])c1cc(Cl)cc(/C=N/NC(=S)Nc2cc(S(=O)(=O)N3CCOCC3)ccc2Cl)c1O | 95.4% (active)

Row | SMILES | inhibition
43 | Cc1cc(Br)cn2c(Cc3cccc(F)c3)c(-c3cccc(Br)c3)nc12 | 4.39%
44 | CCOc1cc(C(=O)Nc2ccc(S(=O)(=O)Nc3cnc4ccccc4n3)cc2)cc(OCC)c1OCC | 66.4% (active)
45 | CCC(C)Cn1c(O)cc2nn(-c3nc4ccccc4s3)c(=O)c-2c1C (centres undefined) | 63.4% (active)
46 | Cc1ccccc1-n1c(SCC(=O)Nc2cccc3ccccc23)nc(O)cc1=O | 14.2%
47 | Cc1sc2nc(SCC(=O)c3ccc(O)c(O)c3)n(Cc3ccco3)c(=O)c2c1C | 64.2% (active)
48 | COc1ccc(/C=C/C(=O)c2ccc(NS(=O)(=O)c3ccc(C)cc3)cc2)cc1O | 54.9% (active)
49 | O=C(O)c1ccc(NC(=O)c2cn(-c3ccccc3)nc2-c2ccc(Cl)cc2)cc1 | 62.6% (active)
50 | O=c1ccc2c(-c3ccccc3S(=O)(=O)O)c3ccc(O)c(O)c3oc-2c1O | 91.4% (active)
51 | Cc1ccc(CNC(=O)C2CCN(S(=O)(=O)c3ccc4nc5c(c(C(=O)O)c4c3)CC(C)CC5)CC2)cc1 (centres undefined) | 36.4% (active)
52 | CCc1nnc(NS(=O)(=O)c2ccc(NC(=O)c3cccc(OC(F)(F)C(F)F)c3)cc2)s1 | 56.7% (active)
53 | Cc1ccc(Nc2nc(CSc3nnnn3-c3ccccc3)cc(=O)[nH]2)cc1 | 50.7% (active)
54 | O=C(NC(=S)Nc1ccccc1C(=O)O)c1ccc(-c2ccc(Br)cc2)o1 | 82.7% (active)
55 | CC(C)=CCCC1(C)C=Cc2c(ccc3c2[nH]c2cc(O)c(C)cc23)O1 (centres undefined) | 30.6%
56 | NC(=O)c1c(Nc2nc3c(F)cccc3s2)sc2c1CCCC2 | 39.3% (active)
57 | Cc1cc(F)ccc1S(=O)(=O)Nc1ncnc2scc(-c3ccc(F)cc3)c12 | 70.8% (active)
58 | Cc1ccc(C)c(Cn2nnc3c(=O)[nH]c(C(=O)Nc4ccc(F)cc4)nc32)c1 | 43.2% (active)
59 | Cc1ccc(SC(CC(=O)c2ccc(C(C)(C)C)cc2)C(=O)O)cc1 (centres undefined) | 44.7% (active)
60 | O=C1/C(=C/c2ccc(F)cc2)SC(=S)N1NS(=O)(=O)c1ccccc1 | 53.6% (active)
61 | O=C(Nc1ccc(S(=O)(=O)Nc2nccs2)cc1)c1cccc(S(=O)(=O)N2CCOCC2)c1 | 20.8%
62 | Cc1ccc(C(=O)Oc2coc(CSc3nnc(NC(=O)c4cccs4)s3)cc2=O)cc1C | 60.6% (active)
63 | CO/N=C(\C(=O)N[C@@H]1C(=O)N2C(C(=O)O)=C(COC(C)=O)CS[C@H]12)c1csc(N)n1 (stereo in doubt) | 48.1% (active)

Row | SMILES | inhibition
64 | CC(=O)Nc1ccc(-c2csc(NC(=O)Nc3ccccc3)n2)cc1 | 23.1%
65 | O=C(O)c1[nH]c2ccccc2c1C(c1cccc(O)c1)c1c(C(=O)O)[nH]c2ccccc12 | 38.5% (active)
66 | CSc1ccc(C=Nn2c(-c3ccc(F)cc3)n[nH]c2=S)cc1 | 41.7% (active)
67 | Nc1cccc(-c2cc(-c3ccccc3)nc(-c3cccc(N)c3)n2)c1 | 21.8%
68 | O=C(Nc1ccccc1)Nc1nc2ccccc2s1 | 13.2%
69 | COc1cc(NC(=O)c2ccccc2NS(=O)(=O)c2ccc(Cl)s2)cc(OC)c1 | 82% (active)
70 | Cc1ccc(NC(=S)NNC(=O)CSc2nnc(SCc3ccccc3Cl)s2)cc1 | 48.4% (active)
71 | Cc1ccc(NC(=O)Nc2nnc(-c3ccncc3)s2)cc1 | 25.5%
72 | O=C(CCCN1C(=O)/C(=C\c2ccco2)SC1=S)Nc1cccc2ccccc12 | 17%
73 | Cc1oc2cc([N+](=O)[O-])c(O)c([N+](=O)[O-])c2c1C(=O)c1ccc(Br)cc1 | 50.2% (active)
74 | Cc1sc(NC(=O)c2ccc3ncsc3c2)c(C(N)=O)c1C | 18.1%
75 | Cc1ccc(S(=O)(=O)N2[C@@H](c3ccc(Br)cc3)C(C(=O)O)=C[C@H]2CC2CCCC2)cc1 | 72.6% (active)
76 | Cc1ccc(-n2ncc3c(Nc4cccc(C(=O)O)c4)ncnc32)cc1 | 23.1%
77 | C[C@H]([C@@H](O)[C@@H](O)[C@@H](C)C(C)(C)C)[C@H]1CC[C@H]2C3CC[C@H]4C[C@H](OS(=O)(=O)O)[C@@H](OS(=O)(=O)O)C[C@]4(C)[C@H]3CC[C@]12C (some centres undefined) | 87.8% (active)
78 | O=C(Nc1nnc(-c2ccccc2)o1)c1cc(-c2cccs2)nc2ccccc12 | 68.2% (active)
79 | O=C(Nc1nncs1)c1ccccc1NS(=O)(=O)c1cccs1 | 30.2%
80 | Cc1ccc(S(=O)(=O)Nc2nc3ccccc3s2)cc1[N+](=O)[O-] | 29.7%
81 | Cc1ccc([C@@H]2CC=C(C(=O)O)[C@H](c3cccc(Cl)c3)N2S(=O)(=O)c2ccc(C)cc2)cc1 | 80.4% (active)
82 | Cc1oc2c(F)c(F)c(F)c(F)c2c1S(=O)(=O)Nc1cccc(C(F)(F)F)c1 | 44.5% (active)
83 | O=C(COc1ccccc1Cl)Nc1ccc(C(=O)c2ccc(C(=O)O)cc2)cc1 | 27.3%
84 | Cc1ccc(OCCC(=O)Nc2ccc(S(=O)(=O)Nc3nccs3)cc2)cc1 | 35% (active)
